# Experimental data as given in PubChem BioAssay (Tox21).
# “And” between values parts separate entries of the source, which are not always exact repeats. Identical values can stand only once. Values without a mark were called inactive. Inconclusive results are not listed. Entries that show only a call come without a potency. The source made the active and inactive calls. Calls follow the shape of the dose curve; as a rule, active = well fitted curve in the direction sought with a large enough effect in the repeat runs; inconclusive = weak or mixed curves; inactive = no such curve, though single readings can be large; an effect the other way counts as inactive or inconclusive.
# How the values were obtained:
# [1] = Human pregnane X receptor (PXR) small molecule agonists, qHTS cell viability counter screen (AID 1346977); also: nearly all actives have a fitted effect of over 50% in size; also: potency is read from the fitted curve at half-maximal effect
# Procedure, shortened: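 HepG2 cells stably carrying the PXR-Luc reporter are cultured with 5% charcoal-stripped FBS and treated with compounds for 24hr. CellTiter-Fluor is added at 23hr and fluorescence is read after 1hr.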
# [2] = Caspase-3/7 induction in HepG2 cells by small molecules, qHTS assay (AID 1346978); also: nearly all actives have a fitted effect of over 15% in size; also: potency is read from the fitted curve at half-maximal effect
# Procedure, shortened: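 Wild-type HepG2 cells (2,000/well) were settled 5 h at 37 C, 5% CO2, then exposed to compounds in DMSO for 17 h. Caspase-3/7 activity was read by luminescence 30 min after adding Caspase-Glo 3/7 reagent at room temperature.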
# [3] = Caspase-3/7 induction in CHO-K1 cells by small molecules, qHTS cell viability counter screen (AID 1346979); also: nearly all actives have a fitted effect of over 35% in size; also: potency is read from the fitted curve at half-maximal effect
# Procedure, shortened: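 Seeding: 1,500 CHO-K1 cells/well. Rest: 5hr, 37C. Treatment: compounds in DMSO, 16hr. Read: CellTiter-Fluor, 1hr, fluorescence.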
# [4] = Caspase-3/7 induction in CHO-K1 cells by small molecules, qHTS assay (AID 1346980); also: nearly all actives have a fitted effect of over 15% in size; also: potency is read from the fitted curve at half-maximal effect
# Procedure, shortened: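 Wild-type cells were seeded at 1,500 per well and settled 5 hr at 37 C, 5% CO2, then exposed to DMSO-dissolved compounds for 17 hr. Caspase-Glo 3/7 reagent was added, and luminescence was read after 30min at room temperature.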
# [5] = target: Nuclear receptor subfamily 1 group I member 2 (Homo sapiens) (UniProt O75469); experiment: Human pregnane X receptor (PXR) small molecule agonists, qHTS assay (AID 1346982); also: nearly all actives have a fitted effect of over 35% in size; also: potency is read from the fitted curve at half-maximal effect
# Nuclear receptor subfamily 1 group I member 2 (Homo sapiens), sequence (O75469 whole entry, looked up): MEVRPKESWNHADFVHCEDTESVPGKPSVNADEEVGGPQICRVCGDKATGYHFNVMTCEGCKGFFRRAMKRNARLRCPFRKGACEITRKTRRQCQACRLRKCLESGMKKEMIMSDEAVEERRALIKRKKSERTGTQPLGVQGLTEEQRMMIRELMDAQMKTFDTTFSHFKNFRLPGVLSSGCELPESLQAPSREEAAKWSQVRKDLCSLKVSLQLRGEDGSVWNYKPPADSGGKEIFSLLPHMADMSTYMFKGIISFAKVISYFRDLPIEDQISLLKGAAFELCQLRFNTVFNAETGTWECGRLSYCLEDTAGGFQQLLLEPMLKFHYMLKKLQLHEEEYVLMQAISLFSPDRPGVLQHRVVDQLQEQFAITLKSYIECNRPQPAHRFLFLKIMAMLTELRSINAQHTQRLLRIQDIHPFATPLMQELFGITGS
# Procedure, shortened: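 HepG2 PXR-Luc reporter line, 5% charcoal-stripped FBS; 5 hr pre-incubation, compound (DMSO) 24 hr at 37 C/5% CO2; ONE-Glo 30 min RT; luminescence read-out.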
# [6] = target: Cytochrome P450 2D6 (Homo sapiens) (UniProt P10635); experiment: Cytochrome P450 Family 2 Subfamily D Member 6 (CYP2D6) small molecule antagonists: luciferase reporter qHTS assay (AID 1671196); also: nearly all actives have a fitted effect of over 50% in size; also: potency is read from the fitted curve at half-maximal effect
# Cytochrome P450 2D6 (Homo sapiens), sequence (P10635 whole entry, looked up): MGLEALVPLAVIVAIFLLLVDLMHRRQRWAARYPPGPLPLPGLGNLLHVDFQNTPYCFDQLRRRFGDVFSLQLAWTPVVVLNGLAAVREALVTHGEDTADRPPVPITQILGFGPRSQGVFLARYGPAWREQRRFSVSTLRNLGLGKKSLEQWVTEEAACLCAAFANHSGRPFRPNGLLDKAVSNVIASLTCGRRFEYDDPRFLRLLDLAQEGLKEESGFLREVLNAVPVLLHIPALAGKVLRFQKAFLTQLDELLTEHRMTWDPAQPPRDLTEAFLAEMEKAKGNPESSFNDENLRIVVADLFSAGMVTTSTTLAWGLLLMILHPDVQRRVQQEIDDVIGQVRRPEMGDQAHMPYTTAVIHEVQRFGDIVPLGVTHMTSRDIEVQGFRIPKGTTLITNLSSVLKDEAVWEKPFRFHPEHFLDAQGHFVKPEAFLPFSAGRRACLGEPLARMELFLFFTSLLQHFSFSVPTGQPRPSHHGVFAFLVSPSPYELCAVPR
# Procedure, shortened: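 Luminogenic proluciferin substrate, CYP2D6 enzyme; 10 min RT preincubation with compound, NADPH regeneration system added, 1 h RT. Stop/detection reagent, 20 min RT, luminescence read (RLU). Signal proportional to CYP activity.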
# [7] = Caspase-3/7 induction in HepG2 cells by small molecules, qHTS cell viability counter screen (AID 1346981); also: nearly all actives have a fitted effect of over 30% in size; also: potency is read from the fitted curve at half-maximal effect
# Procedure, shortened: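 Fluorescence read-out of live-cell protease activity (CellTiter-Fluor) after 1 hr with reagent. This was measured in the same wells as the caspase-3/7 luminescence, on HepG2 cells exposed to DMSO-dissolved compounds for 16 hr at 37 C.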
# [8] = target: Nuclear receptor subfamily 1 group I member 2 (Homo sapiens) (UniProt O75469); experiment: CYP3A4 induction through human pregnane X receptor (PXR) by small molecules, qHTS assay (AID 1346984); also: nearly all actives have a fitted effect of over 40% in size
# Procedure, shortened: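 HepG2-derived DPX-2 line carrying PXR plus a CYP3A4-promoter luciferase reporter; cells plated 5 hr, compound-exposed 24 hr at 37C. CYP3A4 activity probed with 3uM (final) Luciferin-IPA for 3hr, then luciferase read after One-Glo.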
# [9] = target: Nuclear receptor subfamily 1 group I member 2 (Homo sapiens) (UniProt O75469); experiment: Human pregnane X receptor (PXR) activation by small molecules, qHTS assay (AID 1346985); also: nearly all actives have a fitted effect of over 40% in size
# Procedure, shortened: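 DPX-2 cells (HepG2 co-transfected with a PXR response element and a CYP3A4-promoter luciferase construct) were seeded at 2,000 per well, rested 5 hr at 37C, then exposed to DMSO-dissolved compounds for 24 hr. Activation was read as luciferase luminescence.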
# [10] = target: Nuclear receptor subfamily 1 group I member 2 (Rattus norvegicus) (UniProt Q9R1A7); experiment: Rat pregnane X receptor (rPXR) activation by small molecules, qHTS assay (AID 1346983); conditions: rPXR luciferase reporter cells, One-Glo luminescence, 24 h; max activation: hits give high values; also: nearly all actives have a fitted effect of over 20% in size
# Nuclear receptor subfamily 1 group I member 2 (Rattus norvegicus), sequence (Q9R1A7 whole entry, looked up): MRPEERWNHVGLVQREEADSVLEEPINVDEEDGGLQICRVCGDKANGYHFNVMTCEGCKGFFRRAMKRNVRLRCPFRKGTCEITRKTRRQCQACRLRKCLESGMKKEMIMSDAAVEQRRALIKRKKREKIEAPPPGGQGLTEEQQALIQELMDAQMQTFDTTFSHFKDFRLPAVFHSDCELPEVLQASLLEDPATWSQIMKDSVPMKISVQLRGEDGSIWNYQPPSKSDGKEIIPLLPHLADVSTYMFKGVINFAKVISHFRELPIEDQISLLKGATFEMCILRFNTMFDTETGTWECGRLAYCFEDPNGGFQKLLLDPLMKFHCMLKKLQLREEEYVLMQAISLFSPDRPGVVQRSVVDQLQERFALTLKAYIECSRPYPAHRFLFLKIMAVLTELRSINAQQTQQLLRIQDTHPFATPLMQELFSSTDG
# Procedure, shortened: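 Cell-based rPXR luciferase reporter assay, 2,000 cells per well, rested 5hr at 37 C before compound addition in DMSO, then 24 hr at 37 C. One-Glo reagent was added and luminescence read after 30 min at room temperature.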
SMILES,Potency [1],Potency [2],Potency [3],Potency [4],Potency [5],Potency [6],Potency [7],Potency [8],Potency [9],max activation [10] [%]
CCOC(=O)c1nc(C(Cl)(Cl)Cl)n(-c2ccc(Cl)cc2Cl)n1,54.5 µM (active),inactive,54.5 µM (active),inactive,19.3 µM (active),14.2 µM (active),–,–,–,–
CSc1ccc(/C=C2/C(C)=C(CC(=O)O)c3cc(F)ccc32)cc1,inactive,inactive,inactive,–,inactive,inactive,inactive,–,–,–
CCCCCCCCNC(C)C(O)c1ccc(SC(C)C)cc1 (stereo unspecified),13.3 µM (active),21.1 µM (active),16.8 µM (active),–,inactive,1.95 µM (active),29.8 µM (active),–,–,–
CCCC/C=C/CCCCO,inactive,inactive,inactive,–,inactive,inactive,inactive,–,–,–
N=C1N=C(N)c2cc3ccccc3cc21,15.8 µM (active),45.8 µM (active),25.8 µM (active),–,12.2 µM (active),32.6 µM (active),19.3 µM (active),–,–,–
C=C(C)C(=O)OCC(O)COc1ccc(C(C)(C)c2ccc(OCC(O)COC(=O)C(=C)C)cc2)cc1 (stereo unspecified),inactive,inactive,54.5 µM (active),inactive,27.3 µM (active),39.9 µM (active),–,–,–,–
C[C@]12CCC(=O)C=C1CC[C@@H]1[C@@H]2[C@@H](O)C[C@@]2(C)[C@H]1CC[C@]2(O)C(=O)COC(=O)CCC(=O)O,inactive,inactive,inactive,–,inactive,inactive,inactive,–,–,–
CC[C@@]1(O)C(=O)OCc2c1cc1n(c2=O)Cc2c-1nc1ccccc1c2/C=N/OC(C)(C)C,0.237 µM (active),0.335 µM (active),0.75 µM (active),11.9 µM (active),inactive,inactive,–,–,–,–
On1ccccc1=S,0.762 µM (active),1.71 µM (active),0.428 µM (active),–,–,–,15.2 µM (active),–,–,–
O=C(N/N=C/c1ccccc1O)c1ccncc1,inactive,inactive,7.5 µM (active),–,inactive,27.5 µM (active),inactive,inactive,inactive,–
[Cl][Bi]([Cl])([c]1ccccc1)([c]1ccccc1)[c]1ccccc1,3.83 µM (active),inactive,3.05 µM (active),–,0.483 µM (active),6.29 µM (active),68.2 µM (active),–,–,–
CCN(Cc1cccnc1)C(=O)c1cccc(Cl)c1[C@]1(C)C(=O)N(Cc2ccc(OC)cc2OC)c2ccc(Cl)cc21,25.5 µM (active),inactive,20.3 µM (active),–,20.3 µM (active),18.7 µM (active),45.4 µM (active),–,–,–
CCCCCCCCCCn1cc[n+](CCCCCCCCCC)c1C,19.4 µM (active),48.6 µM (active),6.87 µM (active),–,7.7 µM (active),1.26 µM (active),68.7 µM (active),–,–,–
N=C1N=C(N)c2ccccc21,27.3 µM (active),54.5 µM (active),61.1 µM (active),–,24.3 µM (active),56.4 µM (active),27.3 µM (active),–,–,–
CCCCCCCC[N+](CCCCCCCC)(CCCCCCCC)CCCCCCCC,5.44 µM (active),15.3 µM (active),8.62 µM (active),–,3.06 µM (active),0.563 µM (active),21.6 µM (active),–,–,–
COc1c(C)c2c(c(O)c1C/C=C(\C)CCC(=O)O)C(=O)OC2,inactive,inactive,1.19 µM (active),inactive,inactive,inactive,–,inactive,inactive,–
CS(=O)(=O)CCNCc1ccc(-c2ccc3ncnc(Nc4ccc(OCc5cccc(F)c5)c(Cl)c4)c3c2)o1,26.6 µM (active),33.5 µM (active),23.7 µM (active),–,–,–,29.8 µM (active),–,–,–
Cc1c(C)c2c(c(C)c1OC(=O)CCC(=O)O)CC[C@@](C)(CCC[C@H](C)CCC[C@H](C)CCCC(C)C)O2,inactive,inactive,inactive,inactive,19.5 µM (active),inactive,–,inactive,inactive,–
CCC(Cl)C(Cl)C(Cl)CC(Cl)C(Cl)C(C)Cl (stereo unspecified),inactive,inactive,–,inactive,21.7 µM (active),35.6 µM (active),inactive,–,–,–
Oc1ccc2cc(SSc3ccc4cc(O)ccc4c3)ccc2c1,inactive,inactive,48.6 µM (active) and 54.5 µM (active),–,17.2 µM (active) and 15.4 µM (active),–,–,–,–,–
Cc1ccc(O)c(C(C)(C)C)c1,inactive,61 µM (active),–,inactive,inactive,inactive,inactive,–,–,–
COc1ccc(C(=O)/C(Br)=C\C(=O)O)cc1,61.1 µM (active),inactive,54.5 µM (active),–,21.7 µM (active),63.3 µM (active),–,inactive,inactive,-6.96
CCN(CC)CCNC(=O)c1c(C)[nH]c(/C=C2\C(=O)Nc3ccc(F)cc32)c1C,11.9 µM (active),–,13.3 µM (active),inactive,–,–,10.6 µM (active),–,–,–
Cc1c(C)c2c(c(C)c1O)CCC(C)(COc1ccc(CC3SC(=O)NC3=O)cc1)O2 (stereo unspecified),inactive,inactive,–,inactive,–,inactive,inactive,–,–,–
Oc1ccc2c(c1)-c1ccccc1C2,inactive,inactive,–,inactive,68.6 µM (active),inactive,inactive,–,–,–
Cc1cccc(CN2CCN(C(c3ccccc3)c3ccc(Cl)cc3)CC2)c1 (stereo unspecified),inactive,inactive,–,–,inactive,3.09 µM (active),inactive,inactive,inactive,-4.36
Cc1ccc2oc(CN(Cc3ccccc3)C(=O)Nc3c(F)cc(F)cc3F)c(-c3ccc(Cl)cc3)c2c1,inactive,inactive,–,inactive,3.74 µM (active),0.194 µM (active),inactive,–,–,–
NNc1nc(-c2ccccc2)cs1,inactive,inactive,62.9 µM (active),–,31.5 µM (active),–,–,–,–,–
CCCCCCCCCCCCCCCC(=O)OC[C@H](O)[C@H]1OC(=O)C(O)=C1O,inactive,inactive,–,–,inactive,inactive,inactive,–,–,–
NC(=O)N1C(=O)C(C(=O)c2cc(Cl)cs2)c2cc(F)c(Cl)cc21 (stereo unspecified),54.5 µM (active),–,61.1 µM (active),inactive,–,–,54.5 µM (active),–,–,–
